Screens as filed in PubChem BioAssay.
The list is not random: actives were taken first. Their share in the collection is about 4.5%.
GRIN3A LBD mod – modulators (binders) of human NR3A ligand-binding domain; NR3A LBD differential scanning fluorimetry, Tm shift; 0% = protein alone, 100% = glycine-bound protein; Tm shift relative to glycine control, % at 25 µM; hit rate 2.5% among 340,000; AID 1259313;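 active = melting temperature shift of at least 10% of the positive control shift, at one fixed dose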
dFosB act-1 – mouse delta FosB homodimer activation; activation, % at 25 µM; P13346; purified delta FosB, TAMRA-CDK5 oligo fluorescence polarization; percent of positive-control signal above neutral wells; hit rate 0.99% among 340,000;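 active = mean activation above about 17%, with every replicate also reaching it, limit read from the data, passing the limit was not always enough; inconclusive = only one of the two conditions met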
Target sequence (P13346 whole entry, looked up): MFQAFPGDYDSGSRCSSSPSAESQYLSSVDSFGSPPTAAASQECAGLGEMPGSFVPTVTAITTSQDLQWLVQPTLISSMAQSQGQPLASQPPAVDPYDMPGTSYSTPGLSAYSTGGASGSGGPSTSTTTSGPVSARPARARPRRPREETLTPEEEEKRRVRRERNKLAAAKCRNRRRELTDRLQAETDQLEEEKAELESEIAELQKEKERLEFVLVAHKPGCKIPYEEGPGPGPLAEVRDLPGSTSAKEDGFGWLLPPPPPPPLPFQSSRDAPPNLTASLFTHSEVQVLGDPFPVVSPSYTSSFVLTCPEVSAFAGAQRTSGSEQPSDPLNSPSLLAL
ZTA counter – ZTA (EBV) inhibition in EBNA-1 counter-screen; inhibition, % at 11 µM; hit rate 0.15% among 320,000; AID 2234; P03206; ZTA-DNA binding, fluorescence polarization; in the data active = inhibition above about 33%
Target sequence (P03206 whole entry, looked up): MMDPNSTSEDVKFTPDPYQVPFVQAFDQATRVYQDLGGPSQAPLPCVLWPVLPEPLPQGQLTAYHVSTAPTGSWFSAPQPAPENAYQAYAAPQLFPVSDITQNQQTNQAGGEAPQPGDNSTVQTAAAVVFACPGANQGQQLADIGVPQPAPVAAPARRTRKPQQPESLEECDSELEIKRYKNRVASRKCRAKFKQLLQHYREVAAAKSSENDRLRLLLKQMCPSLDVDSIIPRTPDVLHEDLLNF
Rpn11 inh – blocks the human proteasome subunit Rpn11 | O00487 | hit rate 0.59% among 360,000 | human 26S proteasome, Ub4-pepOG fluorescence polarization; 20S core pre-blocked with epoxomicin | inhibition, % at 20 µM;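 active = inhibition at 20 µM, scaled to each plate's controls, above about 33%, limit read from the data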
EBNA-1 inh – blocks EBNA-1 binding to DNA; EBNA-1 DNA binding, fluorescence polarization; inhibition, % at 14.8 µM; hit rate 0.34% among 300,000; AID 1950; in the data active = inhibition above about 28%
TPT1 inhibitor – C. albicans TPT1 enzyme inhibition; recombinant caTPT1, FP RNA substrate dephosphorylation; inhibition, % at 5 µM; hit rate 0.81% among 300,000;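 active = inhibition above the mean of all tested compounds plus 3 SD, set per screening campaign, cut at about 24% in these data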
Zta DNA confirm – EBV ZTA DNA binding inhibition, confirmation | shares compounds with ZTA counter | Zta-ZRE DNA binding, fluorescence polarization | inhibition, % at 11.1 µM | hit rate 30% among 320;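 active = mean inhibition across triplicate runs above the hit threshold derived for the original primary screen, cut at about 33% in these data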
EBNA-1 counter – counter-screen for ZTA inhibitors: EBNA-1 DNA binding inhibition. 320 tested, under 10 active. shares compounds with ZTA counter. fluorescence polarization. inhibition, % at 14.8 µM. AID 2362; call rule not given here
dFosB act-2 – enhances mouse delta FosB homodimer binding to DNA | shares compounds with dFosB act-1 | purified delta FosB, TAMRA-CDK5 oligo fluorescence polarization; normalised: neutral wells 0, positive control 100 | activation, % at 24.9 µM | 2,400 tested, under 10 active | AID 588690;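 active = highest replicate activation at or above 34% and every replicate reaching that threshold; inconclusive = meets only one of the two criteria; inactive = meets neither criterion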;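 also: higher polarization means more probe DNA bound by delta FosB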
Rpn11 inh conf – confirmation of human proteasome Rpn11 inhibitors. hit rate 29% among 1,900. AID 602318. inhibition, % at 20 µM. purified human 26S proteasome, Ub4-pepOG fluorescence polarization; proteasome pretreated with epoxomicin. shares compounds with Rpn11 inh
MMP-2 inh – counter-screen for RPN11 inhibitors: inhibition of human MMP-2 | shares compounds with Rpn11 inh | inhibition, % at 20 µM | AID 602330 | hit rate 4% among 1,900 | recombinant MMP-2, FRET peptide cleavage fluorescence;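 also: human MMP-2 activated beforehand with APMA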
Thrombin FP – blocks bovine thrombin, flagging nonselective RPN11 hits; inhibition, % at 20 µM; hit rate 13% among 1,900; bovine thrombin cleavage of Ub4-pepOG, fluorescence polarization; shares compounds with Rpn11 inh;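 active = mean inhibition at least 40% at 20 µM, or signal 3 deviations below plate average, so some actives read negative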
Numbers stand for hits; – = inactive; ? = inconclusive; · = not tested or not shown. Rule as the data show it, unless noted: active = inhibition above about 40%; inactive = the rest.

SMILES | GRIN3A LBD mod | dFosB act-1 | ZTA counter | Rpn11 inh | EBNA-1 inh | TPT1 inhibitor | Zta DNA confirm | EBNA-1 counter | dFosB act-2 | others
OCC[C@@H]1C[C@H](O)[C@@H](O)[C@]2(OCc3cc(C(F)(F)F)ccc32)O1 | · | · | · | – | · | · | · | · | ·
COC(=O)c1oc2ccccc2c1NC(=O)/C=C/C(=O)O | – | – | – | – | – | – | · | · | ·
CCOC(=O)c1ncn2c1[C@@H]1CCNC1C(=O)c1cc(OC)ccc1-2 (stereo partly specified) | – | – | – | – | – | – | · | · | ·
CCOc1cc(/C=C\c2[nH]c(=O)[nH]c(=O)c2[N+](=O)[O-])ccc1OC(C)CC (stereo unspecified) | – | · | 39 | · | – | – | 43 | – | ·
COc1ccc(CCNC(=O)CNCC2CCCCC2)cc1OC | – | – | – | – | – | – | · | · | ·
CC(=O)c1sc(NC(=O)c2oc3ccc(F)cc3c2C)nc1C | – | 59.2 | 66.9 | – | · | · | 47.0 | – | –
Oc1ccc(C[C@@H]2CNCCN2CCc2cc(C(F)(F)F)cc(C(F)(F)F)c2)cc1 | – | – | – | – | – | – | · | · | ·
CCCOc1ccc(-c2csc3ncn(Cc4ccc(C(=O)O)cc4)c(=O)c23)cc1 | – | 23.9 | 42.8 | – | – | – | – | – | –
CCN1CCN(Cc2ccc(NC(=O)c3cc(NC(=O)c4cc5cccc(OC)c5o4)cc(OC)c3)cc2C(F)(F)F)CC1 | – | – | 37 | – | – | – | – | – | ·
Cc1ccc2nc(-c3ccc(SCC(=O)Nc4nc(C)cs4)nc3)[nH]c2c1 | – | 33.0 | 48.4 | – | – | – | – | – | –
CCOC(=O)CC(=O)CSc1ncnc2c1nnn2-c1ccccc1 | – | – | – | – | – | – | · | · | ·
NC1=NC(=O)/C(=C/c2ccc(-c3ccc(S(N)(=O)=O)cc3)o2)S1 | – | – | 37.3 | 77.8 | – | – | – | – | · | Rpn11 inh conf=89.4;MMP-2 inh=45.6;Thrombin FP=42.0
NC(=O)CSc1nc2sc3c(c2c2ncnn12)CCCC3 | – | – | 38 | – | – | – | – | – | ·
CS(=O)(=O)c1ccc2nc(NC(=O)c3ccc(NS(=O)(=O)c4ccc(F)c(F)c4)cc3)sc2c1 | 23.6 | 35.5 | 87.1 | – | – | – | 39.3 | – | –
O=C1CCC(C(=O)O)N1 (stereo unspecified) | – | – | – | – | – | – | · | · | ·
O=C1CCCN1CCCNc1nc2c(S(=O)(=O)c3ccc(Br)cc3)nnn2c2ccccc12 | – | – | – | – | – | – | · | · | ·
CCn1cc(CN2CCC(n3nccc3NC(=O)c3cccc(F)c3)CC2)cn1 | – | – | – | – | – | – | · | · | ·
CCC(C(=O)NC1CCCC1)n1nc(C)n2c(cc3occc32)c1=O (stereo unspecified) | – | – | – | – | – | – | · | · | ·
C#CCOCCOCCOCCNc1nc(N2CCN(C(=O)[C@H](CCCN=C(N)N)n3cc(C(N)[C@@H](C)CC)nn3)CC2)nc(N2CCN(C(=O)[C@H](CCCCN)n3cc([C@@H](N)[C@H](C)CC)nn3)CC2)n1 (stereo partly specified) | – | 35.7 | · | – | · | · | · | · | –
COC(=O)CN1C(=O)[C@H]2[C@@H](c3ccc(C)o3)N3C(=O)CN(CC4CC4)C(=O)[C@@]3(C)[C@H]2C1=O | – | – | – | – | – | – | · | · | ·
CCOC(=O)c1c(C)[nH]c(C)c1C(=O)COC(=O)c1cccc(S(=O)(=O)NC)c1 | – | – | – | – | – | – | · | · | ·
CCNC(=O)NC(=O)COC(=O)CCCSc1nc2ccccc2[nH]1 | – | – | – | – | – | – | · | · | ·
O=C(Nc1csnn1)c1csnn1 | 15 | – | 49 | – | – | – | – | – | ·
Cc1c(C(=O)OCC(=O)N2CC(=O)Nc3ccccc32)oc2ccc(Br)cc12 | – | 70 | – | – | – | – | · | · | –
O=C(Nc1ccc(-c2nc3ccc(NC(=O)c4cccs4)cc3[nH]2)cc1)c1cccs1 | 30.4 | 46.7 | 55.3 | – | – | – | 43.0 | – | –
SMILES | GRIN3A LBD mod | dFosB act-1 | ZTA counter | Rpn11 inh | EBNA-1 inh | TPT1 inhibitor | Zta DNA confirm | EBNA-1 counter | dFosB act-2 | others
Cc1nc2c(sc3nc(N4CCOCC4)c4c(c32)CC(C)(C)OC4)c(-c2ccc(Cl)cc2)c1C(=O)O | – | – | – | 57.4 | – | – | · | · | · | Rpn11 inh conf=–;MMP-2 inh=–;Thrombin FP=–
O=C(Nc1ccc(OC(F)(F)F)cc1)c1cnccn1 | – | – | – | – | – | – | · | · | ·
Cc1ccc(S(=O)(=O)/N=C2/NC(=O)/C(=C/c3cc([N+](=O)[O-])ccc3O)S2)cc1 | 28.2 | – | 34.0 | · | – | 64.4 | 41.3 | – | ·
COc1ccc(CCNc2ccc(C(CC(N)=O)NC(=O)Cc3cccc4ccccc34)cc2[N+](=O)[O-])cc1 (stereo unspecified) | – | – | – | 42 | – | – | · | · | · | Rpn11 inh conf=52;MMP-2 inh=–;Thrombin FP=–
Cn1nc(C(=O)Nc2cccc(Cl)c2)cc1C(=O)Nc1cccc(Cl)c1 | – | 33 | – | – | – | – | · | · | –
O=C(Nc1cccc(-c2cn3ccccc3n2)c1)c1cc2ccccc2oc1=O | – | 60.9 | 36.4 | – | – | – | 34.8 | – | –
O=C(Nc1cccnc1Cl)c1cc(-c2cccc(O)c2)on1 | – | 55 | – | – | – | – | · | · | –
COc1ccc(-c2nc(N)n(C(=O)c3cccs3)n2)cc1 | – | – | 79 | – | – | – | – | – | ·
COc1ccc(CCN(C)CC(O)c2ccccc2)cc1OC (stereo unspecified) | – | – | – | – | – | – | · | · | ·
C#CCOCCOCCOCCNc1nc(N2CCN(C(=O)CCCCCCCCCCNC(=O)Cn3cc(CCCCCN)nn3)CC2)nc(N2CCN(C(=O)CCCCCCCCCCNC(=O)[C@@H](CCSC)n3cc(CCO)nn3)CC2)n1 | – | – | 80.4 | 41.5 | – | – | – | – | · | Rpn11 inh conf=–;MMP-2 inh=–;Thrombin FP=–
COc1ccc(NC(=O)Cn2ccc(C(F)(F)F)n2)cc1S(=O)(=O)N1CCOCC1 | – | – | · | – | · | · | · | · | ·
CCCNC(=O)c1ccc(N2CCC3(CC2)CC(c2ccccc2)=NO3)c([N+](=O)[O-])c1 | – | – | – | – | – | – | · | · | ·
Cc1ccnc(NC(=O)Nc2ccc3c(c2)N(C)C(=O)CS3)c1 | – | – | – | 84 | – | – | · | · | · | Rpn11 inh conf=–;MMP-2 inh=–;Thrombin FP=–
Cc1cc(=O)n2c(C(=O)Nc3ccc(C)c(C)c3)c(C(=O)Nc3ccccc3)sc2n1 | – | 34.1 | 53.2 | – | – | – | – | 78.2 | –
